From PubChem BioAssay (NCATS)
Inconclusive results are not listed. Activity calls are given as the source filed them. Calls come from the whole dose curve; as a rule, active = well fitted curve in the direction sought with a large enough effect; inconclusive = small, poorly fitted or top-dose-only effect, or another doubt; inactive = no such curve, though single readings can be large; an effect the other way counts as inactive or inconclusive.

Key:
[1] = biological target: Rap guanine nucleotide exchange factor 3 (Homo sapiens) (UniProt O95398); experiment: Confirmatory qHTS for antagonist of cAMP-regulated guanine nucleotide exchange factor 3 (EPAC1) (AID 1645880); note: nearly all actives have a fitted effect of over 55% in size; note: potency is the fitted concentration of half-maximal effect
Summary of the method: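 Nucleotide exchange uses 100 nM EPAC1, 250 nM RAP1B-BODIPY-GDP and 50 uM GDP, with compounds in a concentration-titration series. After 5 min at room temperature, fluorescence (480 nm ex/540 nm em) is read every 5 min for 30 min. Data are normalized to control ATA and DMSO.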

[2] = biological target: Rap guanine nucleotide exchange factor 3 (Homo sapiens) (UniProt O95398); experiment: Confirmatory qHTS for agonist of cAMP-regulated guanine nucleotide exchange factor 3 (EPAC1) (AID 1645881);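 note: EPAC1 catalysed release of BODIPY-GDP from Rap1B seen as fluorescence loss; 100% = effect of cAMP agonist control; nearly all actives have a fitted effect of over 75% in size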
[3] = biological target: Rap guanine nucleotide exchange factor 4 (Homo sapiens) (UniProt Q8WZA2); experiment: Confirmatory qHTS for agonist of cAMP-regulated guanine nucleotide exchange factor 4 (EPAC2) (AID 1645884);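 note: nucleotide exchange releases bodipy-GDP from Rap1 and this lowers its fluorescence; % is set by controls: 0 for no effect and ±100 for the full control effect; nearly all actives have a fitted effect of over 65% in size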
[4] = biological target: Rap guanine nucleotide exchange factor 4 (Homo sapiens) (UniProt Q8WZA2); experiment: Confirmatory qHTS for antagonist of cAMP-regulated guanine nucleotide exchange factor 4 (EPAC2) (AID 1645885); note: nearly all actives have a fitted effect of over 25% in size; note: potency is the fitted concentration of half-maximal effect; for activity change, negative = inhibition: % is set by controls: 0 for no effect and ±100 for the full control effect
[5] = biological target: Rap guanine nucleotide exchange factor 3 (Homo sapiens) (UniProt O95398); experiment: Counterscreen qHTS for antagonist of cAMP-regulated guanine nucleotide exchange factor 3 (EPAC1) (AID 1645888);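 note: fluorescence loss as bound BODIPY-GDP is released from Rap1B; % of control where 0% means no effect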
Summary of the method: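 Rap1B-BODIPY-GDP 250 nM + GDP 50 uM; cpds 7-pt, final 9.74 nM–152 uM (activator mode) or from 7.32 nM upwards (inhibitor mode); RT; FI 480/540 nm at 5 and 30 min, then ± cAMP, reread.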

Rap guanine nucleotide exchange factor 4 (Homo sapiens), sequence (Q8WZA2 whole entry, looked up): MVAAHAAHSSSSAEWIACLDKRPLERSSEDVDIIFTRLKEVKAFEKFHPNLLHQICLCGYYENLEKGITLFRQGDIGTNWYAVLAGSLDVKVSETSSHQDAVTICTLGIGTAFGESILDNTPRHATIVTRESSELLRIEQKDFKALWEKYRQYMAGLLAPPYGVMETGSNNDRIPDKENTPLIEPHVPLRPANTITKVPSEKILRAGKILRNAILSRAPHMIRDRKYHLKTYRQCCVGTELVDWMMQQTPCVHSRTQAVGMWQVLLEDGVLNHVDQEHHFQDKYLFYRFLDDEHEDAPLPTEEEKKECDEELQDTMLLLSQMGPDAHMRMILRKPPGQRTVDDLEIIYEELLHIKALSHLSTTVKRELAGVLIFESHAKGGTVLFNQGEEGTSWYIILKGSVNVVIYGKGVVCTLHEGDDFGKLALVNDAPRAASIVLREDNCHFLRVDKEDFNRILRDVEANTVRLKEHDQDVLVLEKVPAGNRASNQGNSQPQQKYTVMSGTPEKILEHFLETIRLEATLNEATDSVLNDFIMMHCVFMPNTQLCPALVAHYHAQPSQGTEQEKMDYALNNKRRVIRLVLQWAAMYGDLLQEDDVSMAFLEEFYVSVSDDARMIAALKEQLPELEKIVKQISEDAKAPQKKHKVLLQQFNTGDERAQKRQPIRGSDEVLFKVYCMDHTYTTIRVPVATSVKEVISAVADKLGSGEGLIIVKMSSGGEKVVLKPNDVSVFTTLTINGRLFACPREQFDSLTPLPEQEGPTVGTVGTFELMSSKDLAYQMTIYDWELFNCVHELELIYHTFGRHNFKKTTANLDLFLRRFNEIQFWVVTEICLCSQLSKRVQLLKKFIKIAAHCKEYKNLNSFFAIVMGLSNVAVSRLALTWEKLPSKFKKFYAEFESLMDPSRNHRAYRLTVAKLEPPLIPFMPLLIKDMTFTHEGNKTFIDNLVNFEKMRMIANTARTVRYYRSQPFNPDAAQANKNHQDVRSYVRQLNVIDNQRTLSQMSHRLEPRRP
Rap guanine nucleotide exchange factor 3 (Homo sapiens), sequence (O95398 whole entry, looked up): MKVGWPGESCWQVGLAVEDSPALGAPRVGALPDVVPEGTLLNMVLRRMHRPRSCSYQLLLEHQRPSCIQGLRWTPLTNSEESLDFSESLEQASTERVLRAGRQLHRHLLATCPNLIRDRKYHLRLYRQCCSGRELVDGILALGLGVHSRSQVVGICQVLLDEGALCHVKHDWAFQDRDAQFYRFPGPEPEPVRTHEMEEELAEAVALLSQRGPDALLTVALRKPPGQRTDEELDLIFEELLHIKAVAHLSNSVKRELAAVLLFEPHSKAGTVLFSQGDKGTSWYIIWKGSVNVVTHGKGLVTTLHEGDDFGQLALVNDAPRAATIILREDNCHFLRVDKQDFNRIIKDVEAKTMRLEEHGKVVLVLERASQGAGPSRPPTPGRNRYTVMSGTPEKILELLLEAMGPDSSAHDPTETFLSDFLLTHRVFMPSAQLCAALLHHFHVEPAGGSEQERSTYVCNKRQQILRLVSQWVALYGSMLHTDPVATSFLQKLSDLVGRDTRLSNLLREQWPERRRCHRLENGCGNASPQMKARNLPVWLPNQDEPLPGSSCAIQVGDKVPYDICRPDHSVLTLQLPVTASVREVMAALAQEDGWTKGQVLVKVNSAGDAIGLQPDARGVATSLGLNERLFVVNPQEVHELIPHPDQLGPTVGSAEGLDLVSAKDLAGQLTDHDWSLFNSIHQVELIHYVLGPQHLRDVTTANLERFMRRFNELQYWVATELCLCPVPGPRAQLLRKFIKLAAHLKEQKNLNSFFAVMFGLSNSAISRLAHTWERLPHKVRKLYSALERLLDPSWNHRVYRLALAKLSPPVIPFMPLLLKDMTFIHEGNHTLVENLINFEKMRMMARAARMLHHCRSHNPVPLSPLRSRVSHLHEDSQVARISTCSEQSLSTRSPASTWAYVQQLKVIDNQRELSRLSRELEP

Cc1ccc(NC(=O)c2c(NC(=O)C(F)(F)F)sc3c2CCCCC3)cc1
inactive: Potency [2] | Potency [3] | Potency [4] | Potency [5]
active: Potency [1] 84.9 µM

Cc1c(C(=O)OCC(=O)N2CCCC2=O)oc2ccccc12
inactive: Potency [1] | Potency [2] | Potency [3] | Potency [4] | Potency [5]

CC(C)C[C@H](NC(=O)[C@H](Cc1ccccc1)n1c(=O)[nH]c2ccccc2c1=O)C(=O)N1CCC(C(=O)O)CC1
inactive: Potency [1] | Potency [2] | Potency [3] | Potency [4] | Potency [5]

COC(=O)c1cn(C(=O)c2cc(OC)c(OC)c(OC)c2)c2ccccc12
inactive: Potency [1] | Potency [2] | Potency [3] | Potency [4] | Potency [5]

CCOC(=O)C1C(=O)C=C(c2ccccc2)CC1c1ccccc1 (stereo not given)
inactive: Potency [1] | Potency [2] | activation [3] 12.3% [at 17.1 µM, percent relative to cAMP agonist control] | Potency [4] | activity change, negative = inhibition [5] -11.6% [at 30.8 µM]

CC(C)c1nc(SCC(=O)N2CCCc3ccccc32)c2c(=O)n(C)c(=O)n(C)c2n1
inactive: Potency [1] | Potency [2] | Potency [3] | Potency [4] | Potency [5]

COC(=O)c1c(SC)nc2ccccc2c1OCc1ccc(Br)cc1
inactive: Potency [1] | Potency [2] | Potency [3] | Potency [4] | Potency [5]

Cc1ccc(C(=O)Nc2ccc(N3CCOCC3)c3nonc23)cc1[N+](=O)[O-]
active: Potency [1] 47.8 µM
inactive: Potency [2] | Potency [3] | Potency [4] | Potency [5]

COc1ccc([N+](=O)[O-])cc1NC(=S)Nc1ccccc1
inactive: Potency [1] | Potency [2] | Potency [3] | Potency [4] | Potency [5]

OC[C@H]1O[C@H](OCCc2ccc(O)cc2)[C@H](O)[C@@H](O)[C@@H]1O
inactive: Potency [1] | Potency [2] | Potency [3] | Potency [4] | Potency [5]

CC(C)c1ccc(C2NC(=O)c3c(sc4c3CCN(C)C4)N2)cc1 (stereo not given)
inactive: Potency [1] | Potency [2] | Potency [3] | Potency [4] | Potency [5]

Cc1ccc(C)c(COC(=O)c2cc(S(=O)(=O)N3CCCCC3)ccc2N2CCOCC2)c1
inactive: Potency [1] | Potency [2] | Potency [3] | Potency [4] | Potency [5]

NS(=O)(=O)c1cc(C(=O)NC2CCSc3ccccc32)ccc1Cl (stereo not given)
active: Potency [1] 13.5 µM | Potency [4] 30.1 µM
inactive: Potency [2] | Potency [3] | Potency [5]

C=CCn1c(O)c(N=NC(=O)CNC(=O)/C=C/c2ccc(OC)cc2)c2ccccc21
inactive: Potency [1] | Potency [2] | Potency [3] | Potency [4] | Potency [5]

COc1ccc(OC)c(/C=C2\N=C(c3ccccc3)OC2=O)c1
inactive: Potency [1] | Potency [2] | Potency [3] | Potency [4] | Potency [5]

Cc1ccc(N(Cc2cccs2)C(=O)c2ccccc2Cl)cc1
inactive: Potency [1] | Potency [2] | Potency [3] | Potency [4] | Potency [5]

COc1ccc(N2CCN(S(=O)(=O)c3cc4c(cc3C)NC(=O)CO4)CC2)cc1
inactive: Potency [1] | Potency [2] | Potency [3] | Potency [4] | Potency [5]

CN1C(=O)Cc2cc(S(=O)(=O)N3CCN(c4ccccc4F)CC3)ccc21
inactive: Potency [1] | Potency [2] | Potency [3] | Potency [4] | Potency [5]

COCCn1cnnc1SCC(=O)Nc1sc2c(c1C#N)CCC2
inactive: Potency [1] | Potency [2] | activation [3] 9.93% [at 17.1 µM, percent relative to cAMP agonist control] | Potency [4] | activity change, negative = inhibition [5] 9.73% [at 30.8 µM]

CCCCOc1ccccc1Cn1c(=O)oc2ccc(C)cc21
inactive: Potency [1] | Potency [2] | Potency [3] | Potency [4] | Potency [5]

C[C@H]1CN([C@@H](C)CO)C(=O)c2cccc(NS(=O)(=O)c3ccc(Cl)cc3)c2O[C@@H]1CN(C)CC1CCCCC1
inactive: Potency [1] | Potency [2] | activation [3] 0% [at 17.1 µM, percent relative to cAMP agonist control] | Potency [4] | activity change, negative = inhibition [5] 0.127% [at 30.8 µM]

O=C1C=C(Nc2cccnc2)c2ccccc2C1=O
inactive: Potency [2] | Potency [3] | outcome [4] inactive [at 12.7 µM] | Potency [5]
active: Potency [1] 67.5 µM

O=C(/C=C/c1ccco1)NC(=S)Nc1cccc([N+](=O)[O-])c1
inactive: Potency [2] | activation [3] 7.76% [at 17.1 µM, percent relative to cAMP agonist control] | Potency [4] | activity change, negative = inhibition [5] -9.95% [at 30.8 µM]
active: Potency [1] 20 µM

Cc1cscc1-c1ccc(C(=O)Nc2c(C)cccc2C)o1
inactive: Potency [1] | Potency [2] | activation [3] 7.37% [at 17.1 µM, percent relative to cAMP agonist control] | Potency [4] | activity change, negative = inhibition [5] -5.01% [at 30.8 µM]

COc1ccc(C(=O)NCc2ccc3c(c2)CCN3C(=O)c2ccc(C)cc2)cc1
inactive: Potency [1] | Potency [2] | Potency [3] | Potency [4] | Potency [5]

CC(C)(C)n1cnc2cc(NCc3ccccc3Cl)ccc21
inactive: Potency [2] | Potency [3] | Potency [4] | Potency [5]
active: Potency [1] 84.9 µM

COC(=O)c1ccccc1NC(=O)CN1C(=O)COc2ccccc21
inactive: Potency [1] | Potency [2] | Potency [3] | outcome [4] inactive [at 12.7 µM] | Potency [5]

O=C(CSc1nnc(SCc2ccccc2)s1)N/N=C/C=C\c1ccco1
active: Potency [1] 42.6 µM
inactive: Potency [2] | Potency [3] | Potency [4] | Potency [5]

O=C1Nc2ccccc2Nc2ncccc21
inactive: Potency [1] | Potency [2] | activation [3] -4.86% [at 17.1 µM, percent relative to cAMP agonist control] | Potency [4] | activity change, negative = inhibition [5] 0.957% [at 30.8 µM]

CCn1c(=O)c2sccc2n2c(CCCC(=O)N3CCN(c4cc(C)ccc4C)CC3)nnc12
inactive: Potency [1] | Potency [2] | Potency [3] | Potency [4] | Potency [5]

Cc1ccc(S(=O)(=O)N(C)C)cc1NC(=O)CSc1nc2ncc(Cl)cc2[nH]1
inactive: Potency [1] | Potency [2] | Potency [3] | outcome [4] inactive [at 12.7 µM] | Potency [5]

COC(=O)c1cc2oc(C)cc2n1Cc1cccc(Cl)c1
inactive: Potency [1] | Potency [2] | Potency [3] | Potency [4] | Potency [5]

COC(=O)c1cc2sc(C)cc2n1Cc1cccc(OC)c1
inactive: Potency [1] | Potency [2] | Potency [3] | Potency [4] | Potency [5]

CCn1c(C)nc2cc(C(=O)N/N=C(\C)c3ccccc3O)ccc21
active: Potency [1] 7.08 µM
inactive: Potency [2] | activation [3] 0.106% [at 17.1 µM, percent relative to cAMP agonist control] | Potency [4] | activity change, negative = inhibition [5] -28% [at 30.8 µM]

CC(C)OP(=O)(c1ccc(N(C)C)cc1)C(Nc1ccccc1)c1ccccc1 (stereo not given)
inactive: Potency [1] | Potency [2] | Potency [3] | Potency [4] | Potency [5]

Cc1ccc(-n2c(SCC(=O)N/N=C/c3ccccc3C(=O)O)nnc2-c2ccc(Cl)cc2)cc1
inactive: Potency [1] | Potency [2] | Potency [3] | Potency [4] | Potency [5]

COC(=O)CSc1nc2sc3c(c2c(=O)n1-c1ccc(OC)cc1)CCN(C)C3
inactive: Potency [1] | Potency [2] | Potency [3] | Potency [4] | Potency [5]

CC(C)O/C(=N\S(=O)(=O)c1ccc(Cl)cc1)c1ccccc1
inactive: Potency [1] | Potency [2] | Potency [3] | Potency [5]
active: Potency [4] 16.9 µM

COC(=O)CNc1cc(S(=O)(=O)N2CCCCC2)ccc1Oc1cccc(C)c1
inactive: Potency [1] | Potency [2] | Potency [3] | Potency [4] | Potency [5]

CCOc1ccc(C(=O)Nc2ccc3c(c2)N(C(C)=O)CCC3)cc1OCC
inactive: Potency [1] | Potency [2] | Potency [3] | Potency [4] | Potency [5]

Cc1cccc(Cn2c(SCc3ccc(C(=O)N4CCCCCC4)cc3)nc3ccncc32)c1
inactive: Potency [1] | Potency [2] | Potency [3] | Potency [4] | Potency [5]

O=C(CCSc1nc2ccccc2o1)N1CCOCC1
inactive: Potency [1] | Potency [2] | activation [3] 0.888% [at 17.1 µM, percent relative to cAMP agonist control] | Potency [4] | activity change, negative = inhibition [5] -23.1% [at 30.8 µM]

COC(=O)[C@@H]1C[C@@H](c2ccccc2)[C@H](C)C1(C)C
inactive: Potency [1] | Potency [2] | Potency [3] | Potency [4] | Potency [5]

CC(OC(=O)Cc1c[nH]c2ccccc12)C(=O)Nc1ccccc1F (stereo not given)
inactive: Potency [1] | Potency [2] | Potency [3] | Potency [4] | Potency [5]

O=C(COC(=O)CNC(=O)c1ccc(Cl)cc1Cl)NCc1ccco1
inactive: Potency [1] | Potency [2] | activation [3] 5.36% [at 17.1 µM, percent relative to cAMP agonist control] | Potency [4] | activity change, negative = inhibition [5] 9.24% [at 30.8 µM]

Cc1ccc(N(CCC#N)C(=O)COC(=O)c2ccccc2SCC(=O)N2CCCC2)cc1
inactive: Potency [1] | Potency [2] | Potency [3] | Potency [4] | Potency [5]

CCCC(C(=O)Nc1ccc(C)c(S(=O)(=O)N2CCOCC2)c1)c1ccccc1 (stereo not given)
inactive: Potency [1] | Potency [2] | activation [3] 4.3% [at 17.1 µM, percent relative to cAMP agonist control] | Potency [4] | activity change, negative = inhibition [5] -29.6% [at 30.8 µM]

N#C/C(=C\c1ccc(C(=O)O)cc1)c1nc2sc3c(c2c(=O)[nH]1)CCCC3
inactive: Potency [1] | Potency [2] | activation [3] 10.5% [at 17.1 µM, percent relative to cAMP agonist control] | Potency [4] | activity change, negative = inhibition [5] 7.93% [at 30.8 µM]

CCN(CC)S(=O)(=O)c1c(Br)cc(C)cc1Br
inactive: Potency [1] | Potency [2] | activation [3] 0.523% [at 17.1 µM, percent relative to cAMP agonist control] | activity change, negative = inhibition [5] -9.59% [at 30.8 µM]
active: Potency [4] 3.79 µM
